Assay results published in PubChem BioAssay (Tox21).
Several values for one entry are separate records, joined by “and”; a condition that tells them apart may be missing. Equal values may be shown once. Results filed as inconclusive are left out. Activity calls are given as the source filed them. Calls come from the whole dose curve; as a rule, active = well fitted curve in the direction sought with a large enough effect in the repeat runs; inconclusive = weak or mixed curves; inactive = no such curve, though single readings can be large; an effect the other way counts as inactive or inconclusive.

Legend:
[1] = qHTS RealTime-Glo MT Cell Viability Assay in HepG2 cells - 24 hour (AID 1224867); note: nearly all actives have a fitted effect of over 50% in size
Method in brief: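 Compound treatment began 5 h after plating HepG2 cells (600/well) with NanoLuc luciferase and prosubstrate. Plates stayed at 37 C for 40 h; luminescence was captured at six time points, 0 h through 40 h.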

[2] = qHTS RealTime-Glo MT Cell Viability Assay in HEK293 cells - 32 hour (AID 1224868); note: top concentration of the series differs between compounds; nearly all actives have a fitted effect of over 50% in size
Method in brief: (§1)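 Quantitative high-throughput screen of the Tox21 10K library in HEK293: cells and RealTime-Glo reagents plated together, compound added at 5 h, luminescence monitored through 40 h at 37 C.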

[3] = A CellTox Green Cytotoxicity Assay to monitor cytotoxicity in HEK293 cells - 0 hour (AID 1224869); note: nearly all actives have a fitted effect of over 50% in size
Method in brief: (§2)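 HEK293 cells premixed with CellTox Green dye were seeded at 600 cells/well and left 5 h at 37 C/5% CO2 before pin transfer of 23 nL compound in DMSO. Fluorescence from dye bound to dead-cell DNA was read during 40 h treatment.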

[4] = qHTS RealTime-Glo MT Cell Viability Assay in HepG2 cells - 40 hour (AID 1224870); note: nearly all actives have a fitted effect of over 50% in size
Method in brief: (§3)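 HepG2 cells (600/well) mixed with RealTime-Glo MT reagent, settled 5 h at 37 C/5% CO2 before compound addition. Nonlytic NanoLuc luminescence from viable-cell prosubstrate reduction read repeatedly during 40 h treatment at 37 C.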

[5] = A CellTox Green Cytotoxicity Assay to monitor cytotoxicity in HEK293 cells - 40 hour (AID 1224871); note: nearly all actives have a fitted effect of over 45% in size
Method in brief: as §2

[6] = qHTS RealTime-Glo MT Cell Viability Assay in HEK293 cells - 16 hour (AID 1224872)
Method in brief: as §1

[7] = qHTS RealTime-Glo MT Cell Viability Assay in HepG2 cells - 8 hour (AID 1224873); note: nearly all actives have a fitted effect of over 55% in size
Method in brief: as §3

[8] = qHTS RealTime-Glo MT Cell Viability Assay in HEK293 cells - 40 hour (AID 1224874); conditions: RealTime-Glo luminescence; max response: active compounds read low; note: nearly all actives have a fitted effect of over 50% in size
Method in brief: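 HEK293 cells mixed with RealTime-Glo reagents (NanoLuc plus cell-permeant prosubstrate) at 600 cells/well, preincubated 5 h at 37 C/5% CO2, then given 23 nL compound in DMSO. Nonlytic luminescence from viable cells was read at 0, 8, 16, 24, 32 and 40 h.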

[9] = A CellTox Green Cytotoxicity Assay to monitor cytotoxicity in HEK293 cells - 24 hour (AID 1224875); note: series mostly up to about 77 µM; nearly all actives have a fitted effect of over 45% in size
Method in brief: as §2
% is set by controls: 0 for no effect and ±100 for the full control effect.

CCCCCCCCCC
inactive: outcome [1] | Potency [2] | outcome [3] | outcome [4] | Potency [5] | Potency [6] | outcome [7] | max response [8] 1.13% and 22.3% | Potency [9]

CCCCCCCCC/C=C/CC1CC(=O)OC1=O (configuration not stated)
inactive: outcome [1] | Potency [2] | outcome [3] | outcome [4] | Potency [5] | Potency [6] | outcome [7] | max response [8] -19.7% and -2.36% | Potency [9]

CC(O)COCC(C)O (configuration not stated)
inactive: outcome [1] | Potency [2] | outcome [3] | outcome [4] | Potency [5] | Potency [6] | outcome [7] | max response [8] -1.78% and 1.64% | Potency [9]

CCN(CC)c1ccc(C(=O)c2ccccc2C(=O)O)c(O)c1
inactive: outcome [1] | Potency [2] | outcome [3] | outcome [4] | Potency [5] | Potency [6] | outcome [7] | max response [8] -1.39% and 2.11% | Potency [9]

C#C[C@]1(O)CC[C@H]2[C@@H]3CCC4=CC(=O)CC[C@@H]4[C@H]3CC[C@@]21C
inactive: outcome [1] | Potency [2] | outcome [3] | outcome [4] | Potency [5] | Potency [6] | outcome [7] | max response [8] -16% | Potency [9]

CCCCC(CC)CO (configuration not stated)
inactive: outcome [1] | Potency [2] | outcome [3] | outcome [4] | Potency [5] | Potency [6] | outcome [7] | max response [8] 6.29% and 2.53% | Potency [9]

c1c[nH]cn1
inactive: outcome [1] | Potency [2] | outcome [3] | outcome [4] | Potency [5] | Potency [6] | outcome [7] | max response [8] 11.4% and 19.2% | Potency [9]

Cc1ccc(N(C)C)cc1
inactive: outcome [1] | Potency [2] | outcome [3] | outcome [4] | Potency [5] | Potency [6] | outcome [7] | max response [8] 0.353% and -2.55% | Potency [9]

CC1CCC2CC1C2(C)C (configuration not stated)
inactive: outcome [1] | Potency [2] | outcome [3] | outcome [4] | Potency [5] | Potency [6] | outcome [7] | max response [8] -4.21% and 10.8% | Potency [9]

C=C(C)C(=O)OCCOCCOCCOC(=O)C(=C)C
inactive: outcome [1] | Potency [2] | outcome [3] | outcome [4] | Potency [5] | Potency [6] | outcome [7] | max response [8] -0.0416% and 6.25% | Potency [9]

NNc1nncc2ccccc12
inactive: outcome [1] | activity change, negative = cytotoxic [2] 3.93% [at 15.8 µM] | outcome [3] | outcome [4] | Potency [5] | activity change, negative = cytotoxicity [6] -0.186% [at 15.8 µM] | outcome [7] | max response [8] 2.59% | Potency [9]

CC(c1cc2ccccc2s1)N(O)C(N)=O (configuration not stated)
inactive: outcome [1] | Potency [2] | outcome [3] | outcome [4] | Potency [5] | Potency [6] | outcome [7] | max response [8] -14.9% and -8.57% | Potency [9]

C[Si](O[Si](C)(C)C)O[Si](C)(C)C
inactive: outcome [1] | Potency [2] | outcome [3] | outcome [4] | Potency [5] | Potency [6] | outcome [7] | max response [8] 1.67% and 1.77% | Potency [9]

O=C1CCC(N2C(=O)c3ccccc3C2=O)C(=O)N1 (configuration not stated)
inactive: outcome [1] | Potency [2] | outcome [3] | outcome [4] | Potency [5] | Potency [6] | outcome [7] | max response [8] 7.18% and -6.83% | Potency [9]

CCCC(C)=O
inactive: outcome [1] | Potency [2] | outcome [3] | outcome [4] | Potency [5] | Potency [6] | outcome [7] | max response [8] 3.18% and 6.23% | Potency [9]

O=c1[nH]c(=O)n([C@H]2C[C@H](O)[C@@H](CO)O2)cc1Br
inactive: outcome [1] | Potency [2] | outcome [3] | outcome [4] | Potency [5] | Potency [6] | outcome [7] | max response [8] 0.308% | Potency [9]

Cc1ccc2oc(=O)ccc2c1
inactive: outcome [1] | Potency [2] | outcome [3] | outcome [4] | Potency [5] | Potency [6] | outcome [7] | max response [8] -2.42% and -2.11% | Potency [9]

O=C(OCCOCCOC(=O)c1ccccc1)c1ccccc1
inactive: outcome [1] | outcome [3] | outcome [4] | Potency [5] | outcome [7] | max response [8] -18.1% | Potency [9]

CCOC(=O)NNc1nncc2ccccc12
inactive: outcome [1] | Potency [2] | outcome [3] | outcome [4] | Potency [5] | Potency [6] | outcome [7] | max response [8] 3.91% and 1.02% | Potency [9]

CC(=O)Nc1ccccc1
inactive: outcome [1] | Potency [2] | outcome [3] | outcome [4] | Potency [5] | Potency [6] | outcome [7] | max response [8] 12.1% and 6.06% | Potency [9]

O=C(O)CCCCCCCCCCC(=O)O
inactive: outcome [1] | Potency [2] | outcome [3] | outcome [4] | Potency [5] | Potency [6] | outcome [7] | max response [8] -3.15% and -61.6% | Potency [9]
